sEH inhibitor: soluble epoxide hydrolase inhibitors, primary screen, biochemical, human sEH. recombinant human sEH enzymatic activity assay. Bifunctional epoxide hydrolase 2 (Homo sapiens), P34913. inhibition, % at 2 µM. 0.34% of 91,000 active; in the data active = inhibition above about 80%
Target sequence (P34913 whole entry, looked up): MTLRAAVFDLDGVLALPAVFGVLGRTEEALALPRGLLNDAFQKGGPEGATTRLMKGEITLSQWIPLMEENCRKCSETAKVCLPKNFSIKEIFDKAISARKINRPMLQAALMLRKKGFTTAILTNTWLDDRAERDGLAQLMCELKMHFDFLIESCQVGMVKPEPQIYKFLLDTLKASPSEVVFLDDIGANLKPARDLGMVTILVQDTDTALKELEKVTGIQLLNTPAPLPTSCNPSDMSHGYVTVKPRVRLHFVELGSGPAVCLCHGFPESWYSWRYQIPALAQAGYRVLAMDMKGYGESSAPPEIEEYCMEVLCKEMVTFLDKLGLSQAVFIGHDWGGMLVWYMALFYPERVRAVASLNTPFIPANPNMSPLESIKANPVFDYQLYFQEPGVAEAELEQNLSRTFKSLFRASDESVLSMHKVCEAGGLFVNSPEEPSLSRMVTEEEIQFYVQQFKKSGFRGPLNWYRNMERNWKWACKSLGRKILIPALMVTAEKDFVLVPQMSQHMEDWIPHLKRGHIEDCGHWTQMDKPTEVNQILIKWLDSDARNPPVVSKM
CYP2C9 inhib: blockers of cytochrome P450 2C9 activity – biochemical, luminescence, ADME assay, primary screen | P11712 | CYP2C9 Supersomes, luciferin-H conversion | inhibition, % at 5 µM | 20% of 96,000 active;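 active = blocking of liver enzyme CYP2C9 beyond about 50% at 5 µM, limit read from the data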
CYP2C19 inh: blockers of cytochrome P450 2C19 activity – biochemical, luminescence, ADME assay, primary screen | P33261 | CYP2C19 Supersomes, luciferin-H EGE luminescence, 30 min | inhibition, % at 5 µM | 21% of 96,000 active | AID 778, 2007;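 active = CYP2C19 inhibition above a set limit at 5 µM in the primary screen, cut at about 50% in these data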;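 also: plate controls were negative control wells for no effect and 2.5 mM tranylcypromine positive control for full effect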
CYP2C9 activ: human CYP2C9 activators, primary screen, biochemical, luminescence; Cytochrome P450 2C9 (Homo sapiens), P11712; recombinant CYP2C9, luciferin-H conversion; stronger effect = higher value; factor 1 = untreated enzyme, 0 = blocked; activation factor at 5 µM; 1.4% of 96,000 active; AID 1024, 2008;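 active = activation factor of 2 or more for CYP2C9 at a 5 µM dose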;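 also: 0 = sulfaphenazole-blocked wells and 1 = vehicle-only wells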
CYP2C19 activ: human CYP2C19 activators, primary screen, biochemical, luminescence. Cytochrome P450 2C19 (Homo sapiens), P33261. recombinant CYP2C19, luciferin-H EGE luminescence; stronger effect = higher value; 0 = fully inhibited enzyme, 1 = untreated enzyme. activation factor at 5 µM. 96,000 tested, under 10 active. AID 1025, 2008;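 active = activation factor of at least 2 at 5 µM in the primary screen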;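 also: 0 = wells with 2.5 mM tranylcypromine and 1 = vehicle-only wells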
sEH act: soluble epoxide hydrolase activators, primary screen, biochemical, human sEH; 0.04% of 91,000 active; Bifunctional epoxide hydrolase 2 (Homo sapiens), P34913; AID 717, 2007; purified human sEH enzymatic activity, activator screen; activation, % at 2 µM; in the data active = activation above about 37%
* = called active by the depositor; nt = not tested or not shown. A selection: hits, their analogues and other compounds. The true share with any hit is near 27%.

SMILES	sEH inhibitor	CYP2C9 inhib	CYP2C19 inh	CYP2C9 activ	CYP2C19 activ	sEH act
O=C(NCC1CCCO1)C1CCN(S(=O)(=O)c2cccc3nonc23)CC1 (stereo unspecified)	11.8	-44.9	1.5	1.4	1	-10.1
CCCCCn1c(=O)c(Cc2ccccc2)c(O)c2ccccc21	-0.1	nt	nt	nt	nt	1.4
O=C(Nc1nccs1)C1CCN(S(=O)(=O)c2c(Cl)cccc2Cl)CC1	27.7	39.9	91.5*	0.6	0.1	-28.3
Cc1cc(C)c2c(n1)nn1c(NCCCn3ccnc3)cc(C)nc21	nt	96.5*	68.7*	0	0.3	nt
CNC(=O)CSc1nnc(-c2ccco2)n1-c1ccccc1OC	-1.4	9.7	11.7	0.9	0.9	0.6
Oc1c(C(c2ccco2)N2CCOCC2)sc2ncnn12 (stereo unspecified)	-0.1	45.9	33.7	0.5	0.7	-0.7
O=C(c1cccs1)[C@@H]1[C@@H]2C(=O)N(Cc3ccc4c(c3)OCO4)C(=O)[C@@H]2C2c3ccccc3C=CN21 (stereo partly specified)	-5.7	63.9*	30.1	0.4	0.7	6.6
COc1ccccc1NC(=O)N1CCN(c2cc(-c3ccccc3)nc3ncnn23)CC1	nt	20.0	33.3	0.8	0.7	nt
Cc1cc(NC(=O)c2cccc(S(=O)(=O)N3CCOCC3)c2)c2ccccc2n1	nt	-15.4	3.1	1.2	1	nt
O=C(O)c1ccccc1C(=O)N1CCN(c2cccc(Cl)c2)CC1	1.6	nt	nt	nt	nt	-2.1
O=C(NCc1cccs1)c1ccccc1	5.8	5.0	22.1	0.9	0.8	-6.6
O=C1CSC(=S)N1Cc1cccnc1	-14.2	76.5*	52.9*	0.2	0.5	13.6
O=CN1CCN(C(=O)c2ccccc2F)CC1	9.2	-18.9	0.3	1.2	1	-7.6
O=c1[nH]c(CN2CCCCC2)nc2c1C1(CCCC1)Cc1ccccc1-2	8.1	nt	nt	nt	nt	-3.4
Oc1ccc2oc3c(c2c1/C=N/n1cnnc1)CCCC3	33.8	63.3*	47.6	0.4	0.5	-34.1
Cc1ccc(NC(=O)CSc2nc3c(c(=O)[nH]2)CCC3)cc1C	nt	51.3*	18.7	0.5	0.8	nt
Cc1cc(C)n2c(SCc3ccc(C#N)cc3)nnc2n1	-5.9	-1.7	45.2	1	0.5	4.6
Cc1cc2c3c(ccc(C)c3n1)N=CN2c1ccccc1	-10.1	56.1*	38.7	0.4	0.6	13.7
NC(=O)CSc1nc2c(sc3ccccc32)c(=O)n1CCCN1CCOCC1	8.9	4.7	16.3	1	0.8	-8.6
CCOC(=O)c1c(C)[nH]c(C(=O)O)c1C	nt	25.7	10.9	0.7	0.9	nt
CC1=C(C(=O)OCC(C)C)C(c2ccccc2Cl)NC(=O)N1C (stereo unspecified)	nt	83.6*	98.4*	0.2	0	nt
COc1ccc(CNC(=O)COC(=O)C2=COCCO2)cc1	14.7	8.2	38.9	0.9	0.6	-12.6
COc1ccc(CS(=O)(=O)/C(Cl)=C(/Cl)C(=O)Nc2ccc(OC)nc2)cc1	-4.9	68.3*	45.0	0.3	0.6	2.0
Cc1nc2ccc(C(=O)O)cc2c2c1CC(C)S2 (stereo unspecified)	11.3	-10.1	-13.6	1.1	1.1	-8.9
Cc1c(C)n(C(=O)CSc2nncn2C)c2ccccc12	0.7	-115.1	42.2	2.2*	0.6	-1.9
SMILES	sEH inhibitor	CYP2C9 inhib	CYP2C19 inh	CYP2C9 activ	CYP2C19 activ	sEH act
CC1(C)CC(=O)c2sc(N3CCCCC3)nc2C1	7.3	26.4	58.3*	0.7	0.4	-8.4
Cn1nnc2cc(C(=O)N3CCC(c4ccccc4)C3)ccc21 (stereo unspecified)	-7.8	25.3	79.7*	0.7	0.2	7.4
COc1ccccc1C(=O)Nc1nc2ccc(S(C)(=O)=O)cc2s1	4.7	nt	nt	nt	nt	-2.8
O=C(Nc1ccc(SC(F)F)cc1)C1=COCCO1	29.9	-8.6	3.5	1.1	1	-30.0
COc1ccc(NC(=O)c2cc(C(C)C)on2)c(OC)c1	-10.9	-183.5	38.7	2.8*	0.6	10.8
Cc1nc(N2CCCC2)c2nnn(Cc3ccccc3Cl)c2n1	nt	45.4	91.2*	0.5	0.1	nt
Cc1cc(C)n(-c2nc(C)nc3c2cnn3-c2ccccc2)n1	nt	-13.9	-14.5	1.1	1.1	nt
O=C(NCCN1CCN(c2ccccc2)CC1)C1CCN(S(=O)(=O)c2cccs2)CC1	4.5	14.7	11.5	0.9	0.9	-6.3
COc1ccccc1NS(=O)(=O)c1ccc(NC(=O)CCNC(=O)c2ccco2)cc1	6.8	0.6	12.4	1	0.9	-6.4
O=C(NC1CCCCC1)C1CCN(S(=O)(=O)c2cccc3cccnc23)CC1	23.6	-241.6	55.2*	3.4*	0.4	-22.3
CC(C)(C)Nc1nc(OCC(F)(F)F)nc(OCC(F)(F)F)n1	-11.6	3.9	7.2	1	0.9	8.9
CCc1c(C)c2nncn2[nH]c1=O	1.2	-8.5	-12.4	1.1	1.1	0.0
O=C1c2ccccc2C(=O)N1CCCC(=O)N1CCc2ccccc21	8.7	-40.8	27.5	1.4	0.7	-8.4
COc1ccc(OC)c(C(=O)CSc2nnc(Cc3cccs3)n2CCc2ccccc2)c1	0.5	36.9	55.2*	0.6	0.4	1.4
CCOC(=O)N1CCN(C(=O)CSc2nc(-c3cccc(C)c3)ns2)CC1	1.5	68.8*	49.2	0.3	0.5	-1.8
COc1cccc(NS(=O)(=O)c2ccc3[nH]cc(C(=O)N(C)Cc4ccco4)c(=O)c3c2)c1	-14.7	70.7*	48.1	0.3	0.5	11.4
C=CCN(CC=C)CC(O)Cn1c2ccccc2c2ccccc21 (stereo unspecified)	-4.8	29.6	73.1*	0.7	0.3	2.6
CC1(C)C(N(O)C(=O)Nc2ccccc2)N(c2cccc(Cl)c2)C(=O)N1O (stereo unspecified)	-9.0	73.3*	12.4	0.3	0.9	7.4
CCC1=NN(C(=O)C(=O)Nc2ccccc2OC)C(O)(C(F)(F)F)C1 (stereo unspecified)	-1.3	61.9*	15.4	0.4	0.8	5.5
CN(C(=O)c1ccc2c(c1)OCO2)C1(C(=O)NC2CCCC2)CCCCC1	nt	32.9	9.0	0.7	0.9	nt
O=C(NCc1cccs1)c1csc2ccccc12	7.5	-31.1	85.4*	1.3	0.1	-8.8

From PubChem BioAssay
